PMP22 txn – Cell-based coincidence reporter assay to measure PMP22 gene transcription in S16 Pmp22-F2sN cells - Primary screen | S16 Pmp22-F2sN Schwann cells, FLuc/NLuc coincidence luminescence, 24 h | Potency, µM (titrated, usually from 57.5 µM), without a hit: top-dose activity change, negative = inhibition, hits mostly inhibitors | actives 2% (n = 43,000); active means clear falling dose curves in both reporters; inconclusive means both reporters move, but less clearly or upward; inactive means either reporter flat; the % is the NLuc reporter signal; further: on the % scale 0 is the no-effect control and ±100 the full control effect
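Luminescent read-out of sequential FLuc and NLuc signals from a reporter embedded in the Pmp22 3' UTR of S16 Schwann cells, taken after 24 h compound exposure at 37C; compounds reducing both signals score as inhibitors of expression.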
GALC G270D act – A Novel Cell-Based Assay to Identify Small Molecules for B -Galactocerebrosidase; actives 0.1% (n = 45,000); Potency, µM (titrated, usually from 57.5 µM), hits mostly activators; 145M-Twi-hGALC-G270D cells (Twitcher mouse brain line with human GALC G270D), HMU-beta-Gal fluorescence, 48 h; AID 1159614, 2016; P54803; further: 0% is about no effect; nearly all actives have a fitted effect of over 65% in size
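Fluorescence readout: HMU-β-gal cleavage by mutant GALC (0.1 mM final, citrate/phosphate pH 5.2 with 1 mg/mL taurocholate), stopped with carbonate/bicarbonate plus Triton X-100. Cells: murine Twitcher 145M-Twi expressing human G270D GALC; qHTS for activators.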
mTORC1 inh – Acumen qHTS Assay for Inhibitors of the mTORC1 Signaling Pathway in MEF (Tsc2-/-, p53-/-) Cells: Sytravon; Tsc2-/- p53-/- MEF, phospho-rpS6 immunofluorescence/PI, 24 h; Potency, µM (top dose mostly 38.3 µM), inactives show at the top dose activity change, negative = inhibition, usual class: inhibitors; actives 0.78% (n = 44,000);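 further: plate controls were DMSO for no effect and rapamycin for full effect; nearly all actives have a fitted effect of over 50% in size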
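Tsc2-/-, p53-/- MEFs (empty-vector stable line) in DMEM + 10% FBS were treated with compounds 24 h at 37 degree Celsius, fixed, and immunostained for phospho-rpS6 (Alexa-488) with propidium iodide counterstain. Laser-scanning cytometry gave % positive cells, normalized against 7.5 nM rapamycin and DMSO.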
S16 viability – Cell viability qHTS assay in S16 Pmp22-F2sN cells. S16 Pmp22-F2sN Schwann cells viability, CellTiter-Glo, 24 h. Potency, µM (top dose mostly 57.5 µM), for the others: top-dose activity change, negative = cytotoxicity, usual class: cytotoxic. actives 0.48% (n = 43,000). AID 1508642, 2021; further: on the % scale 0 is the no-effect control and ±100 the full control effect; nearly all actives have a fitted effect of over 65% in size
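Used to flag compounds lowering reporter output through toxicity, this quantitative HTS measures ATP-based CellTiter-Glo luminescence in S16 Pmp22-F2sN Schwann cells after 24 h compound exposure at 37C.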
Numbers without * were called inactive; i = inactive; ? = inconclusive; . = no result given. Shown are actives, neighbours in structure and some others; about 2.8% of the full set was active somewhere. Unless noted, the call rests on the fitted dose curve; in most records, active means well fitted curve in the direction sought with a large enough effect; inconclusive means small, poorly fitted or top-dose-only effect, or another doubt; inactive means no such curve, though single readings can be large; an effect the other way counts as inactive or inconclusive. Potency means the concentration at half of the fitted maximal effect.

SMILES | PMP22 txn | GALC G270D act | mTORC1 inh | S16 viability
COc1ccc(OC)c(C(=O)CC2(O)C(=O)N(Cc3ccccc3C)c3ccccc32)c1 (stereo not given) | -25.4% | i | ? | ?
CCc1ccc(NC(=O)CSc2ccc(-c3ccccn3)nn2)cc1 | -58.0% | i | ? | ?
CCN(CC)CCCNc1sc(S(=O)(=O)c2ccccc2)nc1S(=O)(=O)c1ccc(Cl)cc1 | ? | i | 9.27µM* | ?
CCCCN(CC)C(=O)c1cc2c(=O)n3cccc(C)c3nc2s1 | -37.8% | 25.1µM* | -10.6% | -4.4%
Cc1cccc(OCCSc2nc3ccc(NC(=O)COc4ccccc4)cc3s2)c1 | -31.5% | i | -6.4% | -6.0%
O=C(OCC(COC(=O)c1cccnc1)(COC(=O)c1cccnc1)COC(=O)c1cccnc1)c1cccnc1 | . | i | . | .
CC(=O)c1c(C)n(-c2cccc(C)c2)c2ccc(OC(=O)COc3ccccc3)cc12 | ? | i | -0.4% | -14.1%
CN1CC(=O)Nc2cc(C(=O)O)ccc21 | -1.9% | i | 9.6% | -1.2%
CCCN(CCC)S(=O)(=O)c1ccc(C(=O)Nc2cccc(-c3nc4ccccc4[nH]3)c2)cc1 | 18.9µM* | i | -1.7% | ?
COc1ccc(CC(=O)Nc2sc3c(c2C(=O)Nc2ccccc2)CCCCC3)cc1 | ? | i | 4.65µM* | ?
CCc1ccccc1NC(=O)Cn1nnc(C(=O)Nc2ccc(OC)c(OC)c2)c1N | 2.0% | i | -12.1% | 0.4%
CCOC(=O)N1CCc2c(sc3c2c(=O)n(-c2ccc(Cl)cc2)c(=O)n3CC(=O)Nc2ccccc2)C1 | ? | i | 1.4% | 12.6µM*
COc1cc(NC(=O)c2cccc3c2C(=O)N(C2CCCCC2)C3)cc(OC)c1OC | ? | i | 14.7µM* | ?
CCN(C(=O)C1CCN(S(=O)(=O)c2cc(Br)cc3c2N(C(C)=O)CC3)CC1)c1cccc(C)c1 | 8.91µM* | i | 3.3% | ?
CCC(C)S(=O)(=O)c1oc(-c2ccc(F)cc2)nc1S(=O)(=O)c1ccc(F)cc1 (stereo not given) | 2.53µM* | i | 0.826µM* | 6.31µM*
CCOC(=O)c1ccc(NC(=O)Cn2cc(C(=O)c3ccc(Cl)cc3)c(=O)c3ccc(C)nc32)cc1 | 12.1µM* | i | 2.7% | ?
O=C(O)Cn1c(=O)n(Cc2ccc(Br)cc2F)c(=O)c2ccc(Cl)cc21 | . | i | . | .
CCC1CCc2nc3sc(C(=O)Nc4ccc(C)cc4)c(N)c3cc2C1 (stereo not given) | -16.3% | i | 18.5µM* | 3.3%
Cc1ccc2nc(Cl)c3cc(C(=O)NCCCN(C)Cc4ccccc4)sc3c2c1 | ? | i | ? | ?
Cc1c(Cl)ccc2sc(NC(=O)c3ccc(S(=O)(=O)N4CCCc5ccccc54)cc3)nc12 | -17.1% | i | 14.7µM* | 11.8%
COC(=O)c1ccc(CSc2nc3c([nH]c4ccccc43)c(=O)n2-c2cccc(OC)c2)o1 | -23.8% | i | -8.7% | -7.5%
Cc1ccc(Cl)cc1N1CCN(CCCNC(=O)C2COc3ccccc3C2)CC1 (stereo not given) | ? | i | -7.1% | ?
Cc1ccccc1NC(=O)c1c(NC(=O)Cc2ccccc2)sc2c1CCC2 | 0.2% | i | 3.3% | 9.2%
O=c1cc(-c2ccccc2)nc2cc(-c3ccc(F)cc3)[nH]n12 | -9.1% | i | -24.6% | 25.1µM*
Cc1ccc(NC(=O)CSc2ccc(-c3ccccn3)nn2)cc1F | -47.4% | i | 14.7µM* | -22.1%
C=Cc1ccc(Cn2c(C(=O)O)c(CNCc3ccc(F)cc3)c3ccc(C)cc32)cc1 | ? | i | -13.6% | 28.2µM*
Cc1cc(NC(=O)c2cc(-c3ccc(Cl)cc3)on2)n(-c2ccccc2)n1 | -5.4% | i | -13.0% | 14.7%
CCc1ccc(C(=O)c2cn(CC(=O)Nc3ccc4c(c3)OCO4)c3ccc(Cl)cc3c2=O)cc1 | ? | i | ? | -15.8%
CCC1CCc2nc3sc(C(=O)Nc4cccc(C(F)(F)F)c4)c(N)c3cc2C1 (stereo not given) | -45.4% | 10µM* | -15.8% | 0.0%

Screens as filed in PubChem BioAssay.
